Consider 14 molecules from PubChem BioAssay (NCI).

A short description of this assay: NCI Yeast Anticancer Drug Screen. Data for the cln2 rad14 strain (AID 165).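 Also: 0% = growth equal to vehicle treated cultures.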 Conditions: S. cerevisiae cln2 rad14 strain, stronger effect = higher value. Here is the method:
Growth inhibition of yeast strains with defined genetic alterations is measured as a screen for potential anti-cancer activity. Selected strains with alterations in DNA damage repair or cell cycle control were exposed to compounds and growth inhibition was measured relative to vehicle treated controls. The strain used in this assay is cln2 rad14

[1] abbreviates: at 5.0 µM (retest, dose inferred, filed as 0.5).
Where [2] appears, read: at 50.0 µM (retest, dose inferred, filed as 5.0).

“And” between values parts separate entries of the source, which are not always exact repeats. Equal entries are not always repeated. The panel holds about 79,000 compounds, 15% with a hit somewhere; the sample as a whole holds those more often. The source holds several records for some structures; these can differ, active in one and inactive in another. The source made the active and inactive calls. Rule as the data show it: active = growth inhibition above about 70%; inactive = the rest.

For the molecule `Cc1nc2c(Br)cc(Br)cc2c(=O)n1-c1ccccc1NC1OCC(O)C(O)C1O` (configuration not stated), the growth inhibition under setting [1] is 40% (inactive) and -2% (inactive); the growth inhibition under setting [2] was 95% (active) and 85% (active); the growth inhibition (at 50.0 µM) was 91.5% (active) and 60.1% (inactive).

Consider `CCC(=O)c1cc(C(=O)C(=S)SC)cc(C(=O)C(=S)SC)c1`, for which the growth inhibition is, setting by setting: under setting [1], -3% (inactive); under setting [2], 37% (inactive); (at 50.0 µM) 88.7% (active).

For `CCc1cc(O)c(Cl)c(C)c1Cl`, the growth inhibition runs as follows: under setting [1], 46% (inactive); under setting [2], 70% (active); (at 50.0 µM) 35% (inactive).

For `O=C(NCCCNCCN1C(=O)c2cccc3cc([N+](=O)[O-])cc(c23)C1=O)c1cc(-c2ccccc2)nc2ccccc12`, the growth inhibition is 33% (inactive) under setting [1], 78% (active) under setting [2] and 93.6% (active) (at 50.0 µM).

As to `O=C(Nc1ccc(Cl)cc1)Nc1nnc2nc(C(C(=O)c3cccc([N+](=O)[O-])c3Cl)c3nc4nnc(NC(=O)Nc5ccc(Cl)cc5)n4[nH]c3=O)c(=O)[nH]n12`, the growth inhibition by setting is: under setting [1], -8% (inactive); under setting [2], 14% (inactive); (at 50.0 µM) 99.2% (active).

As for `O=C(/C=C(/c1ccccc1)N1CCCCC1)c1ccccc1`, the growth inhibition is, setting by setting: under setting [1], 14% (inactive); under setting [2], 79% (active); (at 50.0 µM) 46% (inactive).

On to `CC1=C(C(=O)NCc2ccccc2)C(c2ccccc2)C(C(=O)NCc2ccccc2)=C(C)N1`, for which the growth inhibition reads like this: under setting [1], -7% (inactive); under setting [2], 51% (inactive); (at 50.0 µM) 11.4% (inactive).

Take `C/C=C/SC(=Nc1ccccc1)Nc1ccccc1`: the growth inhibition was 2% (inactive) under setting [1], 33% (inactive) under setting [2] and 2.3% (inactive) (at 50.0 µM).

For the molecule `COc1ccc(C(NCCNC(c2ccc(OC)c(OC)c2)c2cc3c(cc2O)OCO3)c2cc3c(cc2O)OCO3)cc1OC` (configuration not stated), the growth inhibition reads like this: under setting [1], -29% (inactive); under setting [2], 23% (inactive); (at 50.0 µM) 41.2% (inactive).

For the molecule `CN(C)c1ccc(N=Nc2ccncc2)cc1`, the growth inhibition was -36% (inactive) under setting [1], 2% (inactive) under setting [2] and 37.1% (inactive) (at 50.0 µM).

As for `O=C1C(=O)c2ccccc2C(O)=C1C(C1=C(O)c2ccccc2C(=O)C1=O)c1ccc(Cl)cc1`, the growth inhibition is 0% (inactive) under setting [1], 3% (inactive) under setting [2] and 42.4% (inactive) (at 50.0 µM).

As for `Cc1ccc(Cl)cc1NC(=O)OCCN(C)C(=O)Nc1cc(Cl)ccc1C`, the growth inhibition is, setting by setting: under setting [1], 17% (inactive); under setting [2], 75% (active); (at 50.0 µM) 85.1% (active).

Regarding `C=C(C(=C)n1nnc(C(=O)OC)c1C(=O)OC)n1nnc(C(=O)OC)c1C(=O)OC`, the growth inhibition runs as follows: under setting [1], -3% (inactive); under setting [2], -2% (inactive); (at 50.0 µM) 53.2% (inactive).

As for `CC1=CC(=C(c2ccc(N)cc2)c2ccc(N)cc2)C=CC1=N`, the growth inhibition under setting [1] is 1% (inactive) and -1% (inactive); the growth inhibition under setting [2] is 42% (inactive) and 61% (inactive); the growth inhibition (at 50.0 µM) was 34% (inactive) and -84.5% (inactive).
